The targets below were run with Nc1ncnc2c1ncn2[C@@H]1O[C@H](COP(=O)(O)OP(=O)(O)OP(=O)(O)O)[C@@H](O)[C@H]1O [adenosine 5'-triphosphate] (assay: log2 fold change of tryptic peptide abundance, ligand vs vehicle (limited proteolysis) (log2 ratio); higher = more trypsin-susceptible (destabilized)). Settings: ligand concentration: 5 mM; sample: E. coli desalted lysate; replicate design: treated before aliquoting.
Method: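 HT-PELSA: desalted E. coli K-12 BW25113 lysate (with 12 mM MgCl2) incubated with 5 mM ATP (pH 7) or water for 30 min at 25 C, then a 4 min trypsin pulse at 22 C. Peptides were quantified by DIA-MS (4 replicates). Value is the peptide log2 fold change (treated/control); negative = stabilized. Scale: negative = ligand-stabilized region.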
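Further: lysate desalted by size exclusion to strip endogenous ATP, peptide intensities built from DIA-NN precursor signals, and peptides missing any value discarded before comparison.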

Sequence of UniProt P76149 (P76149 whole entry): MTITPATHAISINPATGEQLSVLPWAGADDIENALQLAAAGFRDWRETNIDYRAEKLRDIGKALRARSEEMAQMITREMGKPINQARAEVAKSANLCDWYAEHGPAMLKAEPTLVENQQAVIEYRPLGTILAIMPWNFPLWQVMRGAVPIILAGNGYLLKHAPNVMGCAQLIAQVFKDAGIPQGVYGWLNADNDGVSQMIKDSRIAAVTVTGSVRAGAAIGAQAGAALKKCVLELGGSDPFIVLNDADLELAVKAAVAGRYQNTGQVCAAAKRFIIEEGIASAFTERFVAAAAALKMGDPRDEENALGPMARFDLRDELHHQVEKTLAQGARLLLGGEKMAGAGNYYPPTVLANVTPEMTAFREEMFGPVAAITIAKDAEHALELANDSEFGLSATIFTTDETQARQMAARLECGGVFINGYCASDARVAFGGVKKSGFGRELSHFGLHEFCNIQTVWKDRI
Sequence of UniProt P09323 (P09323 whole entry): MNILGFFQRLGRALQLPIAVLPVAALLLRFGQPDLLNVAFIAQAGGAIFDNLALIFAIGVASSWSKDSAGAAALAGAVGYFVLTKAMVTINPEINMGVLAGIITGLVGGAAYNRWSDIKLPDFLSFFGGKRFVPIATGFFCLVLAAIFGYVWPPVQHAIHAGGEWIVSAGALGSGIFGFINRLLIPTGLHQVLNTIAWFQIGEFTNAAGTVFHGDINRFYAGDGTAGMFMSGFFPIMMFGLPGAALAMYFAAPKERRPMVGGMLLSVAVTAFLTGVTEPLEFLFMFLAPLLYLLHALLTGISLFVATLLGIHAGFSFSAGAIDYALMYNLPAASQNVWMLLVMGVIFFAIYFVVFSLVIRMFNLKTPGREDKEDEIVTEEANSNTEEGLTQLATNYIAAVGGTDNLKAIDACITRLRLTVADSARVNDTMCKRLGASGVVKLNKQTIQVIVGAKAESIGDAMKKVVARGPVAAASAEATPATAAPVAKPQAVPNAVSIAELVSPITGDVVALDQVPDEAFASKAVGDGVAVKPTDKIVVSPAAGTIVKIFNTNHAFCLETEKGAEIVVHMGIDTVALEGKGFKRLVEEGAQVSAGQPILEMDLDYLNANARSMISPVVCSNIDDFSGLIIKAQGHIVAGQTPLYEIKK
Sequence of UniProt P75968 (P75968 whole entry): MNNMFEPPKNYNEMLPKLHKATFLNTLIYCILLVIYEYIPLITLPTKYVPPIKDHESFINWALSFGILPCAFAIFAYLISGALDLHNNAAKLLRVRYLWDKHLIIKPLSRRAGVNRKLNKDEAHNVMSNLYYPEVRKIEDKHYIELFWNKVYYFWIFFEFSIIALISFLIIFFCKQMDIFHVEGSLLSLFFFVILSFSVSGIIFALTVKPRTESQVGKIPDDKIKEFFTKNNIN
Sequence of UniProt P30011 (P30011 whole entry): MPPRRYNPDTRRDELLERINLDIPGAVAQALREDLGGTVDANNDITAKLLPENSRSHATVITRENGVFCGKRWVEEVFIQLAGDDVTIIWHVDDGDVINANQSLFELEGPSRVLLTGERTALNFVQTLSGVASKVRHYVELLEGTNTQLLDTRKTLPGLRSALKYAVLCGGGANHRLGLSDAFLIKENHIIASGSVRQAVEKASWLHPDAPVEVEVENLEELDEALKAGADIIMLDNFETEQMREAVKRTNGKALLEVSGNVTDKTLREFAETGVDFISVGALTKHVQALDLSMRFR
Sequence of UniProt P13518 (P13518 whole entry): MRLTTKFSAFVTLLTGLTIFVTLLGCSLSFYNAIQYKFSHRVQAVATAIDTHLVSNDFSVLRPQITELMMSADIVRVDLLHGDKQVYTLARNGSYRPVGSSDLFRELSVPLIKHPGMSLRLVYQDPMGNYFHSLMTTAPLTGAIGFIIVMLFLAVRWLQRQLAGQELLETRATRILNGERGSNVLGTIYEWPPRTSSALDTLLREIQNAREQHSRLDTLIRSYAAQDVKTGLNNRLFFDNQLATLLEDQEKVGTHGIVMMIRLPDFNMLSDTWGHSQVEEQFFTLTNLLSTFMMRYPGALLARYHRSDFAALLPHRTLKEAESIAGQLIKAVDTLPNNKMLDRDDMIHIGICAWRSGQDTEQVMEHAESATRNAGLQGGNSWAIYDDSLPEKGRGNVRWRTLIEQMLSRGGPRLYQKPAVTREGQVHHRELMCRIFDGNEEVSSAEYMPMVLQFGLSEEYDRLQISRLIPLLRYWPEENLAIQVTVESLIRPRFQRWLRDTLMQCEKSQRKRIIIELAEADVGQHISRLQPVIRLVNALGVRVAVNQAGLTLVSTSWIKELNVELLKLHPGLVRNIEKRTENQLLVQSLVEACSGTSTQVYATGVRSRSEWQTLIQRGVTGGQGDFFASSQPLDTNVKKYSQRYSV
Sequence of UniProt P24202 (P24202 whole entry): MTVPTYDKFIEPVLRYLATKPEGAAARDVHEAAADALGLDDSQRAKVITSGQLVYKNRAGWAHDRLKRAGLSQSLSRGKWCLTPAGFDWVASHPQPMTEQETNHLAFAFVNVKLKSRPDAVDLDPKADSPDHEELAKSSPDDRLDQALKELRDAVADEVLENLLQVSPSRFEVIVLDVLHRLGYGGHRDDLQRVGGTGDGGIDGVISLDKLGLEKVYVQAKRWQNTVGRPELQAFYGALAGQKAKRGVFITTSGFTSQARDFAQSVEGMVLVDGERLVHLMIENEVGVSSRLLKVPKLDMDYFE
Sequence of UniProt P77376 (P77376 whole entry): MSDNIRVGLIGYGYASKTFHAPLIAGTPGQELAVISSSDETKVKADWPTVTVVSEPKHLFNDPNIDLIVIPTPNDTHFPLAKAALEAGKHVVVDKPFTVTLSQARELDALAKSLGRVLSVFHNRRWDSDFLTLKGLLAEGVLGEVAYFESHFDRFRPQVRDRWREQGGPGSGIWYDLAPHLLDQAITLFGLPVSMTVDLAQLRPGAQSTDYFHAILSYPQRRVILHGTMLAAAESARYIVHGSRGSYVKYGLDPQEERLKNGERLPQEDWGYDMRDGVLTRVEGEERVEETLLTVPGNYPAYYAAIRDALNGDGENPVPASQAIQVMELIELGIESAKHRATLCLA
Sequence of UniProt P77795 (P77795 whole entry): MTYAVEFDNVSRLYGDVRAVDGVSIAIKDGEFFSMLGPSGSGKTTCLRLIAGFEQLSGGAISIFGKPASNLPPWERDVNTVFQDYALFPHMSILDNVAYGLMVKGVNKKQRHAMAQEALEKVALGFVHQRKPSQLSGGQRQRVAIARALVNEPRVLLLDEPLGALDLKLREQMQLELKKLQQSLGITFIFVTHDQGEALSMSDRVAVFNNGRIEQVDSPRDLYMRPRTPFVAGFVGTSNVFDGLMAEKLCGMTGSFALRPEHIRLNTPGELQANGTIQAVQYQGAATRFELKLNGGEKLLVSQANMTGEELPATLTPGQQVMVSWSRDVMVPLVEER
Sequence of UniProt P32134 (P32134 whole entry): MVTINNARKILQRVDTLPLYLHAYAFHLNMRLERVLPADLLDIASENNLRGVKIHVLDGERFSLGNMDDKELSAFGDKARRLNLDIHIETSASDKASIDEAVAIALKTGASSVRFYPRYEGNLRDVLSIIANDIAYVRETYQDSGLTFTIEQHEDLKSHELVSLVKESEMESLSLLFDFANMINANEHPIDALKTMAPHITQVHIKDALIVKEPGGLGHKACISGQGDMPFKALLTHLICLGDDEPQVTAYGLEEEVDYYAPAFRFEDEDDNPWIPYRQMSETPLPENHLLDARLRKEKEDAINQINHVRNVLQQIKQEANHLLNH

Target | log2 fold change
UniProt P76149 (peptide sequence: AGAAIGAQAGAALKK, peptide start residue: 216) | -1.54
UniProt P77795 (peptide sequence: IEQVDSPR, peptide start residue: 213) | -0.95
UniProt P09323 (peptide sequence: AIDACITR, peptide start residue: 408) | 0.593
UniProt P24202 (peptide sequence: LKSRPDAVDLDPK, peptide start residue: 114) | 0.712
UniProt P77376 (peptide sequence: VGLIGYGYASK, peptide start residue: 7) | -1.01
UniProt P13518 (peptide sequence: LYQKPAVTR, peptide start residue: 414) | 0.793
UniProt P75968 (peptide sequence: HLIIKPLSR, peptide start residue: 102) | -1.04
UniProt P32134 (peptide sequence: ACISGQGDMPFK, peptide start residue: 221) | -1.02
UniProt P30011 (peptide sequence: VRHYVELLEGTNTQLLDTR, peptide start residue: 135) | 0.868

Reference: the supplement of paper PMC12819154, “High-throughput peptide-centric local stability assay extends protein–ligand identification to membrane proteins, tissues and bacteria” (Nature Structural & Molecular Biology, 2025)
